Measured values published in PubChem BioAssay (NCATS).
Results filed as inconclusive are left out. Active and inactive are the calls of the source. Calls follow the shape of the dose curve; as a rule, active = well fitted curve in the direction sought with a large enough effect; inconclusive = small, poorly fitted or top-dose-only effect, or another doubt; inactive = no such curve, though single readings can be large; an effect the other way counts as inactive or inconclusive.

Experiments:
[1] = Quantitative High-Throughput drug screen in 47 multiple myeloma cell lines against the NCATS MIPE library collection: INA6_PLB cell viability assay (AID 1918965; also: nearly all actives have a fitted effect of over 55% in size)
How it was run: (§1)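 Approved and investigational drugs from MIPE 4.0 were added by pin tool to 500 cells per well. After 48 hours at 37C, ATP-based CellTiter-Glo luminescence indicated remaining viability.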

[2] = Quantitative High-Throughput drug screen in 47 multiple myeloma cell lines against the NCATS MIPE library collection: JJN3_DSMZ cell viability assay (AID 1918966; also: nearly all actives have a fitted effect of over 50% in size)
How it was run: (§2)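 CellTiter-Glo luminescence (ATP) after 48 h compound exposure, 37C/5% CO2; 500 cells/well; MIPE 4.0 approved/investigational drugs pinned in; DMSO = 100%, media only = 0% viability.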

[3] = Quantitative High-Throughput drug screen in 47 multiple myeloma cell lines against the NCATS MIPE library collection: H1112_PLB cell viability assay (AID 1918967; also: nearly all actives have a fitted effect of over 30% in size)
How it was run: as §2

[4] = Quantitative High-Throughput drug screen in 47 multiple myeloma cell lines against the NCATS MIPE library collection: Karpas25_ECACC cell viability assay (AID 1918968; also: nearly all actives have a fitted effect of over 35% in size)
How it was run: as §2

[5] = Quantitative High-Throughput drug screen in 47 multiple myeloma cell lines against the NCATS MIPE library collection: KMS27_JCRB cell viability assay (AID 1918970); conditions: KMS27 myeloma cells, CellTiter-Glo ATP viability, 48 h; viability (% of DMSO): at 45.8 µM (top of the series); also: nearly all actives have a fitted effect of over 30% in size
How it was run: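 ATP-based viability (CellTiter-Glo luminescence) is measured in cells treated 48 h with approved and investigational drugs at 37 °C. Controls are DMSO-only wells for full viability and media-only wells for none.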

[6] = Quantitative High-Throughput drug screen in 47 multiple myeloma cell lines against the NCATS MIPE library collection: KMS12BM_JCRB cell viability assay (AID 1918971); also: nearly all actives have a fitted effect of over 35% in size
How it was run: (§3)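 Inhibition of cell viability is measured here. Each line was plated at 500 cells per well, treated with MIPE 4.0 drugs, kept 48 hours at 37C, then assayed for ATP content by CellTiter-Glo luminescence.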

[7] = Quantitative High-Throughput drug screen in 47 multiple myeloma cell lines against the NCATS MIPE library collection: KMS12PE_JCRB cell viability assay (AID 1918972); also: nearly all actives have a fitted effect of over 30% in size
How it was run: as §1

[8] = Quantitative High-Throughput drug screen in 47 multiple myeloma cell lines against the NCATS MIPE library collection: KMS20_JCRB cell viability assay (AID 1918973); also: nearly all actives have a fitted effect of over 45% in size
How it was run: as §2

[9] = Quantitative High-Throughput drug screen in 47 multiple myeloma cell lines against the NCATS MIPE library collection: KMS26_JCRB cell viability assay (AID 1918975); also: nearly all actives have a fitted effect of over 45% in size
How it was run: as §3

[10] = Quantitative High-Throughput drug screen in 47 multiple myeloma cell lines against the NCATS MIPE library collection: MMM1_PLB cell viability assay (AID 1918976); also: nearly all actives have a fitted effect of over 35% in size
How it was run: (§4)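 MIPE 4.0 approved/investigational drugs; 500 cells/well; 48 h 37 °C humidified 5% CO2; CTG luminescence readout; DMSO = 100%, media = 0% viability.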

[11] = Quantitative High-Throughput drug screen in 47 multiple myeloma cell lines against the NCATS MIPE library collection: MOLP8_DSMZ cell viability assay (AID 1918977); also: nearly all actives have a fitted effect of over 45% in size
How it was run: as §4

[12] = Quantitative High-Throughput drug screen in 47 multiple myeloma cell lines against the NCATS MIPE library collection: NCIH929_DSMZ cell viability assay (AID 1918978); also: nearly all actives have a fitted effect of over 35% in size
How it was run: as §4

[13] = Quantitative High-Throughput drug screen in 47 multiple myeloma cell lines against the NCATS MIPE library collection: OCIMY1_PLB cell viability assay (AID 1918979); also: nearly all actives have a fitted effect of over 35% in size
How it was run: as §4

[14] = Quantitative High-Throughput drug screen in 47 multiple myeloma cell lines against the NCATS MIPE library collection: MM1S_ATCC cell viability assay (AID 1918980); also: nearly all actives have a fitted effect of over 45% in size
How it was run: as §4

[15] = Quantitative High-Throughput drug screen in 47 multiple myeloma cell lines against the NCATS MIPE library collection: MM1R_ATCC cell viability assay (AID 1918981); also: nearly all actives have a fitted effect of over 35% in size
How it was run: as §4

[16] = Quantitative High-Throughput drug screen in 47 multiple myeloma cell lines against the NCATS MIPE library collection: KMS28PE_JCRB cell viability assay (AID 1918983); also: nearly all actives have a fitted effect of over 35% in size
How it was run: as §4

[17] = Quantitative High-Throughput drug screen in 47 multiple myeloma cell lines against the NCATS MIPE library collection: L363_DSMZ cell viability assay (AID 1918984); also: nearly all actives have a fitted effect of over 40% in size
How it was run: as §4

[18] = Quantitative High-Throughput drug screen in 47 multiple myeloma cell lines against the NCATS MIPE library collection: KMS34_JCRB cell viability assay (AID 1918985); also: nearly all actives have a fitted effect of over 40% in size
How it was run: as §4

[19] = Quantitative High-Throughput drug screen in 47 multiple myeloma cell lines against the NCATS MIPE library collection: LP1_DSMZ cell viability assay (AID 1918982); also: nearly all actives have a fitted effect of over 35% in size
How it was run: as §4

[20] = Quantitative High-Throughput drug screen in 47 multiple myeloma cell lines against the NCATS MIPE library collection: KMS21BM_JCRB cell viability assay (AID 1918974); conditions: ATP luminescence, 48 h; viability: at 45.8 µM (top of the series)
How it was run: as §2

Measured: Potency
Potency is read from the fitted curve at half-maximal effect.

CC(C)NC[C@@H](C(=O)N1CCN(c2ncnc3c2[C@H](C)C[C@H]3O)CC1)c1ccc(Cl)cc1
active: [1] 4.18 µM | [2] 6.62 µM | [3] 3.72 µM | [4] 469 nM | [5] 1.87 µM | [6] 6.62 µM | [7] 0.469 µM | [8] 743 nM | [9] 1.32 µM | [10] 26.4 nM | [11] 296 nM | [12] 105 nM | [13] 16.6 µM | [14] 46.9 nM | [15] 105 nM | [16] 1.48 µM | [17] 37.2 nM | [18] 14.8 µM

COc1cccc2c1C(=O)c1c(O)c3c(c(O)c1C2=O)C[C@@](O)(C(=O)CO)C[C@@H]3O[C@H]1C[C@H](N)[C@@H](O)[C@H](C)O1
active: [1] 0.166 µM | [2] 0.662 µM | [3] 0.59 µM | [4] 418 nM | [5] 0.935 µM | [6] 0.469 µM | [7] 2.35 µM | [8] 166 nM | [9] 1.48 µM | [10] 469 nM | [11] 372 nM | [12] 235 nM | [13] 1.66 µM | [14] 66.2 nM | [15] 118 nM | [19] 1.87 µM | [16] 0.526 µM | [17] 1870 nM | [18] 0.743 µM

CC(C)C[C@H](NC(=O)[C@@H](NC(=O)c1cccc(-c2ccccc2)n1)[C@@H](C)O)B(O)O
active: [1] 0.001 µM | [2] 0.0418 µM | [3] 0.0332 µM | [4] 13.2 nM | [5] 0.0235 µM | [6] 0.0372 µM | [7] 0.0105 µM | [8] 33.2 nM | [9] 0.0418 µM | [10] 3720 nM | [12] 11.8 nM | [13] 0.0166 µM | [14] 13.2 nM | [15] 13.2 nM | [19] 0.0296 µM | [16] 0.0235 µM | [17] 26.4 nM | [18] 0.0209 µM

Cc1ncc(-c2ccnc(Nc3ccc(S(C)(=O)=O)cc3)n2)n1C(C)C
active: [1] 1.18 µM | [2] 2.09 µM | [3] 4.18 µM | [4] 2350 nM | [5] 2.64 µM | [6] 4.18 µM | [7] 2.96 µM | [8] 2350 nM | [9] 2.64 µM | [10] 4690 nM | [11] 1320 nM | [13] 6.62 µM | [14] 2640 nM | [15] 2350 nM | [19] 3.32 µM | [16] 5.26 µM | [17] 1660 nM | [18] 1.87 µM

COc1cccc2c1C(=O)c1c(O)c3c(c(O)c1C2=O)C[C@@](O)(C(C)=O)C[C@H]3O[C@H]1C[C@H](N)[C@H](O)[C@H](C)O1
active: [1] 0.0332 µM | [2] 0.105 µM | [3] 0.209 µM | [4] 37.2 nM | [5] 0.0372 µM | [6] 0.0662 µM | [7] 0.0662 µM | [8] 52.6 nM | [9] 0.296 µM | [11] 132 nM | [12] 46.9 nM | [13] 0.332 µM | [14] 46.9 nM | [15] 26.4 nM | [19] 0.209 µM | [16] 0.0833 µM | [17] 118 nM

COc1cccc2c1C(=O)c1c(O)c3c(c(O)c1C2=O)C[C@@](O)(C(=O)CO)C[C@H]3O[C@H]1C[C@H](N)[C@H](O)[C@H](C)O1
active: [1] 0.118 µM | [2] 0.132 µM | [3] 0.372 µM | [4] 118 nM | [5] 0.743 µM | [6] 0.166 µM | [7] 1.48 µM | [8] 52.6 nM | [9] 0.296 µM | [10] 148 nM | [11] 187 nM | [12] 93.5 nM | [13] 0.296 µM | [14] 20.9 nM | [15] 20.9 nM | [19] 0.0743 µM | [16] 0.166 µM | [17] 743 nM | [18] 0.235 µM

COc1cc2c(Nc3ccc(Cl)c(Cl)c3F)ncnc2cc1OCC1C[C@@H]2CN(C)C[C@H]2C1
active: [1] 1.48 µM | [2] 1.32 µM | [3] 2.35 µM | [4] 2350 nM | [5] 5.9 µM | [6] 5.26 µM | [7] 1.87 µM | [8] 1870 nM | [9] 2.35 µM | [10] 23500 nM | [12] 2090 nM | [14] 16600 nM | [15] 16600 nM | [19] 18.7 µM | [16] 16.6 µM | [17] 1660 nM

Nc1ccc(C(=O)Nc2cccc(-c3nc(N4CCOCC4)c4oc5ncccc5c4n3)c2)cn1
active: [1] 3.32 µM | [2] 5.26 µM | [3] 4.18 µM | [4] 2350 nM | [5] 6.62 µM | [6] 23.5 µM | [7] 2.64 µM | [8] 1480 nM | [20] 10.5 µM | [9] 2.35 µM | [11] 20900 nM | [12] 2640 nM | [13] 16.6 µM | [14] 23500 nM | [15] 13200 nM | [16] 26.4 µM | [17] 1180 nM | [18] 7.43 µM
